Experimental data as given in PubChem BioAssay AID1159580 (chemical genetic matrix, 2015).
In all, about 5,500 compounds went through this assay and about 2,000 (36%) were called active. Not shown: some 18% with an inconclusive outcome. This is one part of the list. Values without a mark were called inactive. No stated cut-off is given here; in the data, active means normalized growth mostly below about 0.91 (no sharp cut-off); inconclusive means no clear call, values can overlap the other calls; inactive means mostly above about 0.92.

Test: chemical genetic growth profiling, strain panel (AID 1159580);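 further: tested at 20 µM; growth read once vehicle control cultures reached saturation at 30 °C; 1 = growth at the plate median or of vehicle wells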
Settings: growth OD

COc1cc(O)c(C(=O)O)c(O)c1 gave a normalized growth (S. cerevisiae deletion strains, locus YJR075W, strain HOC1, stronger effect = lower value) of 1, a normalized growth (S. cerevisiae deletion strains, locus YKL009W, strain mrt4, stronger effect = lower value) of 1.01 and a normalized growth (S. cerevisiae deletion strains, locus YKL068W, stronger effect = lower value) of 0.954. It also gave a normalized growth (S. cerevisiae deletion strains, locus YKL085W, strain MDH1 (second series), stronger effect = lower value) of 0.961, a normalized growth (S. cerevisiae deletion strains, locus YKL085W, strain MDH1, stronger effect = lower value) of 0.961 and a normalized growth (S. cerevisiae deletion strains, locus YKL160W, strain elf1, stronger effect = lower value) of 1. The normalized growth (S. cerevisiae deletion strains, locus YKL190W, strain CNB1, stronger effect = lower value) was 1.01, the normalized growth (S. cerevisiae deletion strains, locus YKR001C, strain vps1, stronger effect = lower value) was 1.02 and the normalized growth (S. cerevisiae deletion strains, locus YKR026C, strain gcn3, stronger effect = lower value) was 0.986. For the same compound, the normalized growth (S. cerevisiae deletion strains, locus YKR091W, strain srl3, stronger effect = lower value) was 0.991, the normalized growth (S. cerevisiae deletion strains, locus YLL001W, strain dnm1, stronger effect = lower value) was 0.981 and the normalized growth (S. cerevisiae deletion strains, locus YLL026W, stronger effect = lower value) was 1. It also gave a normalized growth (S. cerevisiae deletion strains, locus YLL041C, strain sdh2, stronger effect = lower value) of 0.986, a normalized growth (S. cerevisiae deletion strains, locus YLR027C, strain aat2, stronger effect = lower value) of 0.983 and a normalized growth (S. cerevisiae deletion strains, locus YLR039C, strain RIC1, stronger effect = lower value) of 1.06. The normalized growth (S. cerevisiae deletion strains, locus YLR058C, strain SHM2, stronger effect = lower value) was 1, the normalized growth (S. cerevisiae deletion strains, locus YLR102C, strain apc9, stronger effect = lower value) was 0.997 and the normalized growth (S. cerevisiae deletion strains, locus YLR113W, strain HOG1, stronger effect = lower value) was 0.83 (active). It also gave a normalized growth (S. cerevisiae deletion strains, locus YLR221C, strain rsa3, stronger effect = lower value) of 1, a normalized growth (S. cerevisiae deletion strains, locus YLR258W, strain gsy2, stronger effect = lower value) of 0.998 and a normalized growth (S. cerevisiae deletion strains, locus YLR262C, strain YPT6 (second series), stronger effect = lower value) of 1.02. The normalized growth (S. cerevisiae deletion strains, locus YLR262C, strain YPT6, stronger effect = lower value) was 1.02, the normalized growth (S. cerevisiae deletion strains, locus YLR268W, strain sec22, stronger effect = lower value) was 0.995 and the normalized growth (S. cerevisiae deletion strains, locus YLR320W, strain mms22, stronger effect = lower value) was 1.01. It also gave a normalized growth (S. cerevisiae deletion strains, locus YLR330W, strain CHS5, stronger effect = lower value) of 0.991, a normalized growth (S. cerevisiae deletion strains, locus YLR342W, strain FKS1 (second series), stronger effect = lower value) of 1.06 and a normalized growth (S. cerevisiae deletion strains, locus YLR342W, strain FKS1, stronger effect = lower value) of 0.99. For the same compound, the normalized growth (S. cerevisiae deletion strains, locus YLR357W, strain rsc2, stronger effect = lower value) was 1.01, the normalized growth (S. cerevisiae deletion strains, locus YLR370C, strain arc18, stronger effect = lower value) was 0.99 and the normalized growth (S. cerevisiae deletion strains, locus YLR371W, strain rom2, stronger effect = lower value) was 0.999. For the same compound, the normalized growth (S. cerevisiae deletion strains, locus YLR384C, strain iki3, stronger effect = lower value) was 0.985, the normalized growth (S. cerevisiae deletion strains, locus YLR418C, strain cdc73, stronger effect = lower value) was 1.01 and the normalized growth (S. cerevisiae deletion strains, locus YML016C, strain PPZ1, stronger effect = lower value) was 0.999. For the same compound, the normalized growth (S. cerevisiae deletion strains, locus YML032C, strain rad52, stronger effect = lower value) was 1.04, the normalized growth (S. cerevisiae deletion strains, locus YML120C, strain ndi1, stronger effect = lower value) was 0.998 and the normalized growth (S. cerevisiae deletion strains, locus YML124C, strain tub3, stronger effect = lower value) was 0.992. The normalized growth (S. cerevisiae deletion strains, locus YMR058W, strain fet3, stronger effect = lower value) was 0.999, the normalized growth (S. cerevisiae deletion strains, locus YMR078C, strain ctf18, stronger effect = lower value) was 1.01 and the normalized growth (S. cerevisiae deletion strains, locus YMR125W, strain sto1, stronger effect = lower value) was 0.973. It also gave a normalized growth (S. cerevisiae deletion strains, locus YMR129W, stronger effect = lower value) of 0.986, a normalized growth (S. cerevisiae deletion strains, locus YMR205C, strain PFK2, stronger effect = lower value) of 1.01 and a normalized growth (S. cerevisiae deletion strains, locus YMR223W, strain ubp8, stronger effect = lower value) of 1.03. It also gave a normalized growth (S. cerevisiae deletion strains, locus YMR231W, strain pep5, stronger effect = lower value) of 0.984, a normalized growth (S. cerevisiae deletion strains, locus YMR263W, strain SAP30, stronger effect = lower value) of 1 and a normalized growth (S. cerevisiae deletion strains, locus YMR307W, strain GAS1, stronger effect = lower value) of 1.03. It also gave a normalized growth (S. cerevisiae deletion strains, locus YNL067W, strain RPL9B, stronger effect = lower value) of 1, a normalized growth (S. cerevisiae deletion strains, locus YNL071W, strain lat1, stronger effect = lower value) of 0.99 and a normalized growth (S. cerevisiae deletion strains, locus YNL128W, strain TEP1, stronger effect = lower value) of 1. For the same compound, the normalized growth (S. cerevisiae deletion strains, locus YNL153C, strain GIM3, stronger effect = lower value) was 0.998, the normalized growth (S. cerevisiae deletion strains, locus YNL183C, strain NPR1, stronger effect = lower value) was 0.84 and the normalized growth (S. cerevisiae deletion strains, locus YNL209W, strain ssb2, stronger effect = lower value) was 0.981. For the same compound, the normalized growth (S. cerevisiae deletion strains, locus YNL233W, strain BNI4, stronger effect = lower value) was 1.01, the normalized growth (S. cerevisiae deletion strains, locus YNL248C, strain rpa49, stronger effect = lower value) was 0.992 and the normalized growth (S. cerevisiae deletion strains, locus YNL250W, strain rad50, stronger effect = lower value) was 0.97. For the same compound, the normalized growth (S. cerevisiae deletion strains, locus YNL271C, strain bni1, stronger effect = lower value) was 0.945, the normalized growth (S. cerevisiae deletion strains, locus YNL298W, strain CLA4, stronger effect = lower value) was 0.977 and the normalized growth (S. cerevisiae deletion strains, locus YNL307C, strain MCK1, stronger effect = lower value) was 1.02. For the same compound, the normalized growth (S. cerevisiae deletion strains, locus YNL322C, strain KRE1 (second series), stronger effect = lower value) was 0.972, the normalized growth (S. cerevisiae deletion strains, locus YNL322C, strain KRE1, stronger effect = lower value) was 0.99 and the normalized growth (S. cerevisiae deletion strains, locus YNR049C, strain mso1, stronger effect = lower value) was 0.98. It also gave a normalized growth (S. cerevisiae deletion strains, locus YNR052C, strain pop2, stronger effect = lower value) of 1.02, a normalized growth (S. cerevisiae deletion strains, locus YOL006C, strain TOP1, stronger effect = lower value) of 1.04 and a normalized growth (S. cerevisiae deletion strains, locus YOL012C, strain htz1) of 0.943. The normalized growth (S. cerevisiae deletion strains, locus YOL147C, strain pex11, stronger effect = lower value) was 1, the normalized growth (S. cerevisiae deletion strains, locus YOR001W, strain rrp6, stronger effect = lower value) was 0.999 and the normalized growth (S. cerevisiae deletion strains, locus YOR061W, strain CKA2, stronger effect = lower value) was 1.01. The normalized growth (S. cerevisiae deletion strains, locus YOR069W, strain VPS5, stronger effect = lower value) was 0.993, the normalized growth (S. cerevisiae deletion strains, locus YOR070C, strain gyp1, stronger effect = lower value) was 0.994 and the normalized growth (S. cerevisiae deletion strains, locus YOR080W, strain dia2, stronger effect = lower value) was 1. It also gave a normalized growth (S. cerevisiae deletion strains, locus YOR083W, strain WHI5, stronger effect = lower value) of 1.01, a normalized growth (S. cerevisiae deletion strains, locus YOR106W, strain vam3, stronger effect = lower value) of 1.01 and a normalized growth (S. cerevisiae deletion strains, locus YOR136W, strain idh2, stronger effect = lower value) of 1.03. For the same compound, the normalized growth (S. cerevisiae deletion strains, locus YOR144C, strain elg1, stronger effect = lower value) was 1, the normalized growth (S. cerevisiae deletion strains, locus YOR184W, strain ser1, stronger effect = lower value) was 1.04 and the normalized growth (S. cerevisiae deletion strains, locus YOR231W, strain MKK1, stronger effect = lower value) was 0.885. The normalized growth (S. cerevisiae deletion strains, locus YOR265W, strain rbl2, stronger effect = lower value) was 0.997, the normalized growth (S. cerevisiae deletion strains, locus YOR270C, strain vph1, stronger effect = lower value) was 1.02 and the normalized growth (S. cerevisiae deletion strains, locus YOR290C, strain snf2, stronger effect = lower value) was 1.01. It also gave a normalized growth (S. cerevisiae deletion strains, locus YOR316C, strain cot1, stronger effect = lower value) of 1, a normalized growth (S. cerevisiae deletion strains, locus YPL051W, strain arl3, stronger effect = lower value) of 0.986 and a normalized growth (S. cerevisiae deletion strains, locus YPL055C, strain LGE1, stronger effect = lower value) of 1.01. For the same compound, the normalized growth (S. cerevisiae deletion strains, locus YPL078C, strain atp4, stronger effect = lower value) was 0.992, the normalized growth (S. cerevisiae deletion strains, locus YPL106C, strain sse1, stronger effect = lower value) was 0.982 and the normalized growth (S. cerevisiae deletion strains, locus YPL240C, strain hsp82, stronger effect = lower value) was 1. For the same compound, the normalized growth (S. cerevisiae deletion strains, locus YPL241C, strain CIN2, stronger effect = lower value) was 0.997, the normalized growth (S. cerevisiae deletion strains, locus YPL256C, strain CLN2, stronger effect = lower value) was 0.824 (active) and the normalized growth (S. cerevisiae deletion strains, locus YPR119W, strain clb2, stronger effect = lower value) was 0.987. It also gave a normalized growth (S. cerevisiae deletion strains, locus YPR141C, strain kar3, stronger effect = lower value) of 0.968, a normalized growth (S. cerevisiae deletion strains, locus YPR163C, strain tif3, stronger effect = lower value) of 1.01 and a normalized growth (S. cerevisiae deletion strains, locus YPR167C, strain met16, stronger effect = lower value) of 1. It also gave a normalized growth (S. cerevisiae deletion strains, strain wtn01, stronger effect = lower value) of 1.01 and a normalized growth (S. cerevisiae strains, strain wild type, stronger effect = lower value) of 1.
